# Results reported in PubChem BioAssay (NCATS).
# A number with no mark means an inactive call. Results filed as inconclusive are left out. Entries that show only a call come without a potency. Activity calls are given as the source filed them. Calls come from the whole dose curve; as a rule, active = well fitted curve in the direction sought with a large enough effect; inconclusive = small, poorly fitted or top-dose-only effect, or another doubt; inactive = no such curve, though single readings can be large; an effect the other way counts as inactive or inconclusive.
# Assays:
# [1] = molecular target: Glutathione peroxidase 1 (Homo sapiens) (UniProt P07203); assay: Primary qHTS Assay for Inhibitors of Recombinant Selenoprotein Glutathione Peroxidase 1 (GPX1) (AID 1845191); note: nearly all actives have a fitted effect of over 65% in size
# Summary of the method: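 GR-coupled assay: compounds preincubated 30 min at room temperature with GPX1, then reaction started with CHP; final 10 nM GPX1, 1 mM GSH, 0.5 mM CHP, 0.5 mM NADPH, 100 nM GR, 0.01% BSA, pH 7.5 Tris buffer. NADPH fluorescence (340/450 nm) read at 0 and 15 min.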
# [2] = molecular target: Phospholipid hydroperoxide glutathione peroxidase GPX4 (Homo sapiens) (UniProt P36969); assay: Primary qHTS Assay for Inhibitors of Recombinant Selenoprotein Glutathione Peroxidase 4 (GPX4) (AID 1845192); note: nearly all actives have a fitted effect of over 65% in size; for activity change, negative = inhibition: series mostly up to about 50 µM
# Summary of the method: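 GR-coupled assay: recombinant GPX4 preincubated 30 min with compound at room temperature; final 200 nM GPX4, 1 mM GSH, 0.5 mM cumene hydroperoxide, 0.5 mM NADPH, 100 nM GR, 0.01% BSA, pH 7.5 Tris. NADPH fluorescence (340/450 nm) read at 0 and 15 min.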
# [3] = molecular target: Luciferin 4-monooxygenase (Photinus pyralis) (UniProt P08659); assay: Primary firefly luciferase (FLuc) qHTS assay for identification of artifact compounds. (AID 1845220); note: nearly all actives have a fitted effect of over 60% in size; for activity change, negative = inhibition: series mostly up to about 54 µM
# Summary of the method: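 D-luciferin and ATP (10 uM each, final) in Tris acetate buffer pH 7.6 were incubated with compounds for 15 min at room temperature. The reaction was started with 10 nM Photinus pyralis luciferase and luminescence read after 5 min. Percent inhibition was fitted to a 4-parameter Hill equation.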
# [4] = Primary fluorescence-based thiol-reactive (MSTI) qHTS assay for identification of artifact compounds. (AID 1845221); note: nearly all actives have a fitted effect of over 65% in size; note: potency is the fitted concentration of half-maximal effect;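 for activity change, negative = thiol reactive: series mostly up to about 54 µM; thiol-reactive compounds lower the probe fluorescence signal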
# Summary of the method: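 Probe: MSTI 4 uM, PBS pH 7.4, 2% DMSO. Incubation 1 h, RT, light-protected. Readout fluorescence 525/598 nm.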
# [5] = test system: Nanoluciferase (engineered Oplophorus gracilirostris luciferase); assay: Primary Nanoluciferase (NLuc) qHTS assay for identification of artifact compounds. (AID 1845222); note: series mostly up to about 54 µM
# Summary of the method: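 Diluted conditioned medium from NLuc-expressing S16 cells treated with compounds for 15 min at room temperature, then Nano-Glo substrate added; luminescence read after 5 min. Percent inhibition versus no-enzyme and DMSO controls fitted to 4-parameter Hill equation.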
# [6] = Primary redox qHTS assay for identification of artifact compounds. (AID 1845223)
# Summary of the method: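 Amplex Red (25 uM) and HRP (250 mU/mL) in HBSS, with compounds for 15 min, then 250 uM DTT for 30 min, room temperature, dark. Fluorescence 525/598 nm read; normalized to DMSO and 10 uM DA3003; Hill fit.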
# Phospholipid hydroperoxide glutathione peroxidase GPX4 (Homo sapiens), sequence (P36969 whole entry, looked up): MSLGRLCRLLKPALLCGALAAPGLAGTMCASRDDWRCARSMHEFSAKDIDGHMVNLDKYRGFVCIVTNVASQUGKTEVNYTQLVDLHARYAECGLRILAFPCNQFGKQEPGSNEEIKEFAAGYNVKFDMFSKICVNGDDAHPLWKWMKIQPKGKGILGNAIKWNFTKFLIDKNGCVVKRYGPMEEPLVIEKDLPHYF
# Glutathione peroxidase 1 (Homo sapiens), sequence (P07203 whole entry, looked up): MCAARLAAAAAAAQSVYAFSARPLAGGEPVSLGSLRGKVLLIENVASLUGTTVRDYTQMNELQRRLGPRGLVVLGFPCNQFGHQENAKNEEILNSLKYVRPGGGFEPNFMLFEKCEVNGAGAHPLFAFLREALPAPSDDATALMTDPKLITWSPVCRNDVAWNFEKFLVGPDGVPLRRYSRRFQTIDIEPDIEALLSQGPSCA
smiles,measurement,setting,value
COc1cc(/C=C/C(=O)O[C@H]2[C@H](O)[C@@H](CO)O[C@@]2(CO)O[C@H]2O[C@H](CO)[C@@H](O)[C@H](O)[C@H]2O)ccc1O,Potency,[1],inactive
same,Potency,[2],inactive
same,Potency,[3],inactive
same,Potency,[4],inactive
same,Potency,[5],inactive
same,Potency,[6],inactive
C=C(C)C1CCC2(C(=O)O[C@@H]3O[C@H](CO[C@@H]4O[C@H](CO)[C@@H](O)[C@H](O)[C@H]4O)[C@@H](O)[C@H](O[C@@H]4O[C@@H](C)[C@H](O)[C@@H](O)[C@H]4O)[C@H]3O)CCC3(C(=O)O)C(CCC4C5(C)CCC(O)C(C)(C)C5CCC43C)C12 (some centres undefined),Potency,[1],inactive
same,Potency,[2],inactive
same,outcome,[3],inactive [at 11.6 µM]
same,"activity change, negative = thiol reactive",[4],301% [at 11.5 µM]
same,"activity, negative = inhibition",[5],0% [at 11.6 µM]
same,redox activity (% of DA3003),[6],10.3% [at 11.5 µM]
O=C(Nc1c(-c2cccs2)nc2ccccn12)c1ccc(Cl)cc1,Potency,[1],inactive
same,Potency,[2],inactive
same,Potency,[3],inactive
same,Potency,[4],inactive
same,Potency,[5],inactive
same,Potency,[6],inactive
C[C@@H]1CC[C@@]2(OC1)O[C@H]1C[C@H]3[C@@H]4CC=C5C[C@@H](O)CC[C@]5(C)[C@H]4CC[C@]3(C)[C@H]1[C@@H]2C,Potency,[1],inactive
same,Potency,[2],inactive
same,Potency,[3],inactive
same,Potency,[4],inactive
same,Potency,[5],inactive
same,Potency,[6],inactive
Cc1csc(NC(=O)c2ccc(COc3cccc(Cl)c3)o2)n1,Potency,[1],inactive
same,Potency,[2],inactive
same,Potency,[3],inactive
same,Potency,[4],inactive
same,Potency,[5],inactive
same,Potency,[6],inactive
CC1OC(OC2C(CO)OC(OCC3OC(OC(=O)C45CCC(C)(C)CC4C4=CCC6C7(C)CCC(OC8OC(CO)C(O)C(OC9OC(CO)C(O)C(O)C9O)C8O)C(C)(C)C7CCC6(C)C4(C)CC5)C(O)C(O)C3O)C(O)C2O)C(O)C(O)C1OC1OC(CO)C(O)C(O)C1O (centres undefined),"activity, negative = inhibition",[1],-12.6% [at 9.52 µM]
same,"activity change, negative = inhibition",[2],-8.53% [at 9.73 µM]
same,"activity change, negative = inhibition",[3],-3.46% [at 11.6 µM]
same,"activity change, negative = thiol reactive",[4],208% [at 11.5 µM]
same,"activity, negative = inhibition",[5],1.03% [at 11.6 µM]
same,redox activity (% of DA3003),[6],10.1% [at 11.5 µM]
Cc1cc(Nc2nc(NC(C)c3ncc(F)cn3)ncc2Cl)n[nH]1 (centres undefined),Potency,[1],inactive
same,Potency,[2],inactive
same,Potency,[3],inactive
same,Potency,[4],inactive
same,Potency,[5],inactive
same,Potency,[6],inactive
CC1CC(C(O)C(C)(C)O)OC2CC3(C)C4(C)CCC5C(C)(C)C(=O)CCC5(C)C4CCC3(O)C12O (centres undefined),Potency,[1],inactive
same,Potency,[2],inactive
same,Potency,[3],inactive
same,Potency,[4],inactive
same,Potency,[5],inactive
same,Potency,[6],inactive
CCC(CC)C(=O)Nc1sc2c(c1C#N)CCC(C(C)(C)CC)C2 (centres undefined),Potency,[1],inactive
same,Potency,[2],inactive
same,Potency,[3],inactive
same,Potency,[4],inactive
same,Potency,[5],inactive
same,Potency,[6],inactive
OC[C@H]1O[C@@H](OC(CCCCc2ccc(O)cc2)CCc2ccc(O)cc2)[C@H](O)[C@@H](O)[C@@H]1O (some centres undefined),Potency,[1],inactive
same,Potency,[2],inactive
same,Potency,[3],inactive
same,Potency,[4],inactive
same,Potency,[5],inactive
same,Potency,[6],inactive
CO[C@H]1/C=C/[C@@](C)(O)/C=C/C(=O)O[C@H](C)[C@@H](C)CC/C=C/1C,Potency,[1],inactive
same,Potency,[2],inactive
same,Potency,[3],inactive
same,Potency,[4],inactive
same,Potency,[5],inactive
same,Potency,[6],inactive
NCc1ccc(Nc2ncc(F)c(Nc3ccccc3)n2)cc1,Potency,[1],inactive
same,Potency,[2],inactive
same,Potency,[3],inactive
same,Potency,[4],inactive
same,Potency,[5],inactive
same,Potency,[6],inactive
CCC(Nc1ncnc2nc[nH]c12)c1nc2cccc(F)c2c(=O)n1-c1ccccc1 (centres undefined),Potency,[1],inactive
same,Potency,[2],inactive
same,Potency,[3],inactive
same,Potency,[4],inactive
same,Potency,[5],inactive
same,Potency,[6],inactive
O=C(O[C@H]1[C@@H]2C[C@@H]3OC[C@](O)([C@@H]1Cl)[C@H]2C(O[C@@H]1O[C@H](CO)[C@@H](O)[C@H](O)[C@H]1O)O3)c1ccc(O)c(O)c1 (some centres undefined),Potency,[1],inactive
same,Potency,[2],inactive
same,Potency,[3],inactive
same,Potency,[4],1.46 µM (active)
same,Potency,[5],inactive
same,Potency,[6],inactive
C=C(CO[C@@H]1O[C@H](CO[C@@H]2OC[C@](O)(CO)[C@H]2O)[C@@H](O)[C@H](O)[C@H]1O)C1Cc2cc(C(C)=O)ccc2O1 (some centres undefined),Potency,[1],inactive
same,Potency,[2],inactive
same,Potency,[3],inactive
same,Potency,[4],5.19 µM (active)
same,Potency,[5],inactive
same,Potency,[6],inactive
O=C(NOCC(O)CO)c1ccc(F)c(F)c1Nc1ccc(I)cc1F (centres undefined),Potency,[1],inactive
same,Potency,[2],inactive
same,Potency,[3],inactive
same,Potency,[4],inactive
same,Potency,[5],inactive
same,Potency,[6],inactive
Cc1ccc(C)c(OCCn2cc(C(=O)O)c3ccccc32)c1,Potency,[1],inactive
same,Potency,[2],inactive
same,Potency,[3],inactive
same,Potency,[4],inactive
same,Potency,[5],inactive
same,Potency,[6],inactive
O=C(COc1cccc2c(=O)[nH]ccc12)c1ccccc1,Potency,[1],inactive
same,Potency,[2],inactive
same,Potency,[3],inactive
same,Potency,[4],inactive
same,Potency,[5],inactive
same,Potency,[6],inactive
COC(=O)CCC(=O)OC[C@]1(C)CCC[C@@]2(C)C3CC[C@]4(C)C=CC3(CCC12)C4 (some centres undefined),Potency,[1],inactive
same,Potency,[2],inactive
same,Potency,[3],inactive
same,Potency,[4],inactive
same,Potency,[5],inactive
same,Potency,[6],inactive
